# Experimental data: PubChem BioAssay AID1159580 (chemical genetic matrix, 2015)
# Out of some 5,500 compounds screened, about 2,000 (36%) were called active. Roughly 18% stayed inconclusive and do not appear here. The list shows a part of the results. Values without a mark were called inactive. Rule as the data show it: active = normalized growth mostly below about 0.91 (no sharp cut-off); inconclusive = no clear call, values can overlap the other calls; inactive = mostly above about 0.92.
# Test: chemical genetic growth profiling, strain panel (AID 1159580);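 also: tested at 20 µM; growth read once vehicle control cultures reached saturation at 30 °C; 1 = growth at the plate median or of vehicle wells; lower values mean less growth of the strain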
# Conditions: S. cerevisiae deletion strains, growth OD
# [1] = locus YAL040C, strain CLN3, stronger effect = lower value
# [2] = locus YCL061C, strain MRC1 (second series), stronger effect = lower value
# [3] = locus YDR150W, strain NUM1, stronger effect = lower value
# [4] = locus YDR363W, strain ESC2, stronger effect = lower value
# [5] = locus YER002W, strain NOP16, stronger effect = lower value
# [6] = locus YGR078C, strain PAC10, stronger effect = lower value
# [7] = locus YGR229C, strain SMI1, stronger effect = lower value
# [8] = locus YJR075W, strain HOC1, stronger effect = lower value
# [9] = locus YNL175C, strain NOP13, stronger effect = lower value
# [10] = locus YNL197C, strain WHI3, stronger effect = lower value
# [11] = locus YNL224C, strain SQS1, stronger effect = lower value
# [12] = locus YOR083W, strain WHI5 (second series), stronger effect = lower value
Structure (SMILES),normalized growth [1],normalized growth [2],normalized growth [3],normalized growth [4],normalized growth [5],normalized growth [6],normalized growth [7],normalized growth [8],normalized growth [9],normalized growth [10],normalized growth [11],normalized growth [12],"normalized growth (locus YPL055C, strain LGE1, stronger effect = lower value)","normalized growth (locus YPL241C, strain CIN2, stronger effect = lower value)","normalized growth (locus YMR307W, strain GAS1, stronger effect = lower value)","normalized growth (locus YAL013W, strain DEP1, stronger effect = lower value)","normalized growth (locus YNL153C, strain GIM3, stronger effect = lower value)","normalized growth (locus YNL322C, strain KRE1, stronger effect = lower value)"
Clc1ccc(N2CCN(Cc3c[nH]c4ncccc34)CC2)cc1,1.08,0.969,0.965,0.907,0.968,0.975,0.748 (active),0.929,0.969,0.974,0.987,0.925,0.92,0.992,–,–,–,–
Ic1ccc(N2CCN(Cc3c[nH]c4ncccc34)CC2)cc1,1,0.919 (active),0.914 (active),0.956,1.06,0.851 (active),–,–,1.01,1.01,1.06,0.809 (active),–,–,1.01,–,–,–
OC1(c2ccc(Cl)cc2)CCN(Cc2c[nH]c3ccccc23)CC1,1,0.999,–,0.974,1.03,1.02,0.979,1.01,1.02,1.02,1.03,1.01,–,–,–,1.01,1,0.993
